PubChem BioAssay (EPA / NIEHS)
Results filed as inconclusive are left out. Active and inactive are the calls of the source. How the source made its calls: active means hit-call score of the fitted dose curve at least 0.9, where 1 is the maximum; inconclusive means response in the unintended direction; inactive means score below 0.9.

Experiments:
[1] = test system: turtle Thyroid Hormone Receptor, alpha (TRa), gene 101949057; assay: ATG_trTRa_XSP1: Attagene TRANS-FACTORIAL Multi-Species (XSP1) HepG2 Assay for turtle Thyroid Hormone Receptor, alpha (TRa) (AID 2283806)
Outline: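 After 24 h chemical exposure, reporter transcripts were measured by RT-PCR with fluorescent primer extension, HpaI digestion and capillary electrophoresis. Cells were transiently transfected HepG2 expressing exogenous NR-Gal4 chimeras; medium contained 3 nM 6-alpha-fluorotestosterone; fitted upward relative to DMSO.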

[2] = biological target: zebrafish Thyroid Hormone Receptor alpha (TRa), thraa (gene 30670) (UniProt Q98867); assay: ATG_zfTRa_XSP1: Attagene TRANS-FACTORIAL Multi-Species (XSP1) HepG2 Assay for zebrafish Thyroid Hormone Receptor alpha (TRa) (AID 2283807)
Sequence of zebrafish Thyroid Hormone Receptor alpha (TRa), thraa (gene 30670) (Q98867 whole entry, looked up, the tested form may be a part): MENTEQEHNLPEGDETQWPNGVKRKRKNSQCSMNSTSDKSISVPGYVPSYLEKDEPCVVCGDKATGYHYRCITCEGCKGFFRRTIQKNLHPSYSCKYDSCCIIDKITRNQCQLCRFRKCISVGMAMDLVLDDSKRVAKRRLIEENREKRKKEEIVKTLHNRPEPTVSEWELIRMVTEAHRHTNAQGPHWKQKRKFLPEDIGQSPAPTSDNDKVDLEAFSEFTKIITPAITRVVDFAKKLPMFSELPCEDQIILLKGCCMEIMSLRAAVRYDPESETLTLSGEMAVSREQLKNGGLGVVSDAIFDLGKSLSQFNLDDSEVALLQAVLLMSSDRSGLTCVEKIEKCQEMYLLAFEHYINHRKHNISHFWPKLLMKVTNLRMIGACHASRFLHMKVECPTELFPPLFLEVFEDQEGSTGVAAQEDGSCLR
Outline: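 Reporter transcripts driven by a chimeric zebrafish TRa–Gal4 protein were measured by RT-PCR with fluorescent labelling and capillary electrophoresis. These came from transiently transfected HepG2 cells after 24 h chemical exposure, with 3 nM 6-alpha-fluorotestosterone added; baseline was DMSO.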

[3] = biological target: human Thyroid hormone Receptor beta (TRb), THRB (gene 7068) (UniProt P10828); assay: ATG_hTRb_XSP1: Attagene TRANS-FACTORIAL Multi-Species (XSP1) HepG2 Assay for human Thyroid hormone Receptor beta (TRb) (AID 2283808)
Sequence of human Thyroid hormone Receptor beta (TRb), THRB (gene 7068) (P10828 whole entry, looked up, the tested form may be a part): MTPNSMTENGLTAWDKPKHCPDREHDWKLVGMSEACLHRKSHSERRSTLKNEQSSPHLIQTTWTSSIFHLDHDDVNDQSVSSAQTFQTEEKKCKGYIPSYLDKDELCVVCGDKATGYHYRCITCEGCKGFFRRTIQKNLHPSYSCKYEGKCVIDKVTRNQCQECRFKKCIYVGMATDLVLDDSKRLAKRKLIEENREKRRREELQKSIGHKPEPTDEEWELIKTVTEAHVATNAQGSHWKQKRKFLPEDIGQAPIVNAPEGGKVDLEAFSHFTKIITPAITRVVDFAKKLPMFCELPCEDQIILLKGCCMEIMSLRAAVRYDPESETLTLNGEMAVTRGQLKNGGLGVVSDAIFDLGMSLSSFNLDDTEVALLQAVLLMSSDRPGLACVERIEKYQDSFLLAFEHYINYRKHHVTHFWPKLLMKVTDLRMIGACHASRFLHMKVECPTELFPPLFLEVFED
Outline: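 Readout is reporter mRNA induction measured by RT-PCR, fluorescent labelling and capillary electrophoresis, fitted upward relative to DMSO. Transiently transfected human HepG2 cells expressing NR-Gal4 chimeras were dosed for 24 h, medium containing 3 nM 6-alpha-fluorotestosterone.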

[4] = biological target: zebrafish Thyroid Hormone Receptor beta (TRb), thrb (gene 30607) (UniProt Q9PVE4); assay: ATG_zfTRb_XSP1: Attagene TRANS-FACTORIAL Multi-Species (XSP1) HepG2 Assay for zebrafish Thyroid Hormone Receptor beta (TRb) (AID 2283809)
Sequence of zebrafish Thyroid Hormone Receptor beta (TRb), thrb (gene 30607) (Q9PVE4 whole entry, looked up, the tested form may be a part): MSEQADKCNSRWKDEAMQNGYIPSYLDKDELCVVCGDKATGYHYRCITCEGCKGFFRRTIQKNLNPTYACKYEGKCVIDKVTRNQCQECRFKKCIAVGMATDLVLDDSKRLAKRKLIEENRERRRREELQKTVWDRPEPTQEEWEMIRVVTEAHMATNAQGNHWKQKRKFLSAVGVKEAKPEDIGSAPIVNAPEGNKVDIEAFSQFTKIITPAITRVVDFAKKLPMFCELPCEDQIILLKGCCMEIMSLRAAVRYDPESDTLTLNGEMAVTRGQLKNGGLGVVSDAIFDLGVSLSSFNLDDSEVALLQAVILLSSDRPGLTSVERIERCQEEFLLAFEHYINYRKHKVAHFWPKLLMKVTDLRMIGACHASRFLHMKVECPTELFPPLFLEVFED
Outline: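 HepG2 cells transiently transfected with multiplexed GAL4-UAS reporter units expressing chimeric zebrafish TRb–Gal4. Dosed 24 h with 3 nM 6-alpha-fluorotestosterone present; reporter mRNA measured by RT-PCR, HpaI digestion and capillary electrophoresis; gain of signal versus DMSO.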

[5] = ATG_XTT_Cytotoxicity_XSP1: Cytotoxicity Assessment in the Attagene TRANS-FACTORIAL Multi-Species (XSP1) HepG2 Assay (AID 2283810)
Outline: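 XTT viability readout taken at 24 hours post-dosing in HepG2 liver cells co-treated with 3 nM 6-alpha-fluorotestosterone. Signal loss relative to DMSO controls reflects cytotoxicity.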

[6] = ATG_M_06_XSP2: Attagene TRANS-FACTORIAL Multi-Species (XSP2) HepG2 Assay for M06 Transcription Factor (Internal Marker) (AID 2283811);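 further: internal background marker reporter mRNA measured by RT-PCR and capillary electrophoresis; hits are increases in signal above the DMSO baseline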
Outline: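 Cells of the human liver line HepG2 carried transfected reporter transcription units and were treated for 24 h. Induced reporter transcripts were detected by fluorescence after RT-PCR and capillary electrophoresis, with activity fitted in the gain direction against DMSO.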

[7] = test system: turtle Estrogen Receptor (ERa), gene 101933533; assay: ATG_trERa_XSP2: Attagene TRANS-FACTORIAL Multi-Species (XSP2) HepG2 Assay for turtle Estrogen Receptor (ERa) (AID 2283812);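 further: actives raise reporter signal above DMSO so AC50 reflects agonist activity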
Outline: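 Readout is reporter mRNA quantified by RT-PCR with capillary electrophoresis after 24 h compound exposure, increase relative to DMSO. Uses transiently transfected human HepG2 liver cells carrying a chimeric turtle ERa-Gal4 receptor driving GAL4-UAS reporters.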

[8] = biological target: Estrogen receptor beta (Homo sapiens) (UniProt Q92731); assay: ATG_hERb_XSP2: Attagene TRANS-FACTORIAL Multi-Species (XSP2) HepG2 Assay for human Estrogen Receptor (ERb) (AID 2283813);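 further: actives raise reporter mRNA above DMSO so AC50 reflects agonist induction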
Sequence of Estrogen receptor beta (Homo sapiens) (Q92731 whole entry, looked up, the tested form may be a part): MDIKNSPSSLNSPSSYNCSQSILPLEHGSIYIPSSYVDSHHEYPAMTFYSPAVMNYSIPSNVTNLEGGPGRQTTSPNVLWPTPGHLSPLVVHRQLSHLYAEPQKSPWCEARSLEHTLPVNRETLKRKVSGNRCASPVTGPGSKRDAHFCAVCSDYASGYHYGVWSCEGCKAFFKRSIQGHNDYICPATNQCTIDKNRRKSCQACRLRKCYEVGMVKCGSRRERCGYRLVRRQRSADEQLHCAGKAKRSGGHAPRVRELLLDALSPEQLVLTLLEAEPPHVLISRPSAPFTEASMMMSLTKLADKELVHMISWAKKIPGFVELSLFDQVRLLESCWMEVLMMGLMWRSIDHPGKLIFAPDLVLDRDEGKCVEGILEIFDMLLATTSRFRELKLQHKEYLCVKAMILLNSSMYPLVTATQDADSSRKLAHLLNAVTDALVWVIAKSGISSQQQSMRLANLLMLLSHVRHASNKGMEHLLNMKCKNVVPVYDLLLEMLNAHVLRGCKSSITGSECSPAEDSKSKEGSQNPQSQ
Outline: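 Transient TRANS reporter system in HepG2: after 24 h of chemical, RNA is reverse-transcribed, reporter cDNA amplified, FAM-labelled and sized by capillary electrophoresis. Induction of the human ERb-Gal4 reporter is measured relative to DMSO.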

[9] = biological target: GAL4 Transcription Factor (Internal Marker), GAL4 (gene 855828) (UniProt P04386); assay: ATG_GAL4_XSP2: Attagene TRANS-FACTORIAL Multi-Species (XSP2) HepG2 Assay for GAL4 Transcription Factor (Internal Marker) (AID 2283814);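 further: GAL4 reporter mRNA background control in MRTU transfected cells not a receptor target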
Sequence of GAL4 Transcription Factor (Internal Marker), GAL4 (gene 855828) (P04386 whole entry, looked up, the tested form may be a part): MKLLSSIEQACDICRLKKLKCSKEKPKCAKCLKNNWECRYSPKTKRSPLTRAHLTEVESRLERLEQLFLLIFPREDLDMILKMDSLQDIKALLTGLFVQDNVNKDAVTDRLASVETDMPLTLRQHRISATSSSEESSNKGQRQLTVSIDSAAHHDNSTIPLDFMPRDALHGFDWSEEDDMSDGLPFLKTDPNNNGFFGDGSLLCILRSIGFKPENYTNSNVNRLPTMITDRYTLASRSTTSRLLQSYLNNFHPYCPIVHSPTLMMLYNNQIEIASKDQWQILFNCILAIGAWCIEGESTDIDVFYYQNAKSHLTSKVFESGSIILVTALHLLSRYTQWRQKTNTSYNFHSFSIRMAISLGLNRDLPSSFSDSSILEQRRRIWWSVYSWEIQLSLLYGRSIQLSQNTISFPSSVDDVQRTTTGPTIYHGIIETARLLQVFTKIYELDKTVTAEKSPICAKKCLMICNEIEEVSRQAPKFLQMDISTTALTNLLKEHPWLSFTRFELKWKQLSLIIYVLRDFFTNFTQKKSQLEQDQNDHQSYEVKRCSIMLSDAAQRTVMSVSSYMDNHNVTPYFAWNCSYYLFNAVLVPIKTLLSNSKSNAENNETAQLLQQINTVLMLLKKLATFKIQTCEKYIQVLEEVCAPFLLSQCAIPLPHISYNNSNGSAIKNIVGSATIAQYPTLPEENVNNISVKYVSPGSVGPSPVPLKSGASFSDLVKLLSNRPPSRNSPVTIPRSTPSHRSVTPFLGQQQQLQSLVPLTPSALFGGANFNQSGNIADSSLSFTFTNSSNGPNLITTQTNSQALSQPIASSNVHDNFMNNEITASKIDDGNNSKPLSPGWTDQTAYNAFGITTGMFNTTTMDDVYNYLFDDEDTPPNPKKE
Outline: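 Background-control readout: gain-of-signal fitted against DMSO. After 24 h exposure of transfected HepG2 (MRTU, GAL4-UAS reporters; 3 nM 6-alpha-fluorotestosterone, 1.5 nM norgestrel present), transcripts quantified by RT-PCR and capillary electrophoresis fluorescence.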

[10] = test system: turtle Androgen Receptor (AR), gene 101947425; assay: ATG_trAR_XSP2: Attagene TRANS-FACTORIAL Multi-Species (XSP2) HepG2 Assay for turtle Androgen Receptor (AR) (AID 2283815)
Outline: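 Reporter transcripts were quantified via RT-PCR and capillary electrophoresis and fitted upward against DMSO. Transiently transfected human HepG2 cells carrying NR-Gal4 chimeras were exposed 24 h, with 3 nM 6-alpha-fluorotestosterone plus 1.5 nM norgestrel added.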

Measured: AC50

CC(C)C(=O)Nc1ccc([N+](=O)[O-])c(C(F)(F)F)c1
active: [1] 22.7 µM | [2] 18.3 µM | [3] 100 µM | [4] 40.2 µM
inactive: [5] | [6] | [7] | [8]

CCN(CC)C(=S)SSC(=S)N(CC)CC
active: [5] 30.8 µM
inactive: [1] | [2] | [3] | [4] | [6]

C=CCc1cc(S(=O)(=O)c2ccc(O)c(CC=C)c2)ccc1O
active: [1] 100 µM | [5] 160 µM | [7] 8.75 µM
not listed: [2]
inactive: all other assays above
